{"source": "PubChem BioAssay (NCATS)", "note": "Records with an inconclusive call do not appear. Activity calls are given as the source filed them. Calls come from the whole dose curve; as a rule, active = well fitted inhibition curve with a large enough effect; inconclusive = small, poorly fitted or top-dose-only effect; inactive = no such curve, though single readings can be large or run the other way."}
{"experiment": "qHTS assay for measurement of the activity of small molecule inhibitors on Zika virus induced Caspase-3 activity in human iPSC derived neural progenitor cells (hNPCs) (AID 1224857); note: nearly all actives have a fitted effect of over 65% in size; note: potency is the fitted concentration of half-maximal effect; for activity change, negative = inhibition: % of control where 0% means no effect", "conditions": "hNPCs ZIKV-induced caspase-3/7, Caspase-Glo luminescence, 6 h; series mostly up to 45.7 µM; activity change, negative = inhibition: at the top concentration", "summary_of_the_method": "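Caspase-3/7 induction by a 6-hour ZIKV infection was quantified with a luminescent Caspase-Glo 3/7 reagent incubated 30 minutes at room temperature. Compounds were preincubated with hNPCs for 1 hour; inhibition was calculated against uninfected and infected control wells.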"}
{"smiles": "CN1CCN(c2cc(C(=O)Nc3ccc4c(c3)-c3c(c(C(N)=O)nn3-c3ccc(F)cc3)CC4)c(Cl)cn2)CC1", "activity change, negative = inhibition": "32.3% (inactive)"}
{"smiles": "CS(=O)(=O)c1ccc(-c2cnc(N)c(C(=O)Nc3ccccc3)n2)cc1", "activity change, negative = inhibition": "27.5% (inactive)"}
{"smiles": "CN(C)CC(C)(C)CNc1nn2c(-c3ccccc3)nnc2cc1C1CCC1", "activity change, negative = inhibition": "66.9% (inactive)"}
{"smiles": "CC(=O)Nc1nc(C)c(-c2ccc(Cl)c(S(=O)(=O)NCCO)c2)s1", "activity change, negative = inhibition": "43.5% (inactive)"}
{"smiles": "CCn1nnc2c(N3CCOCC3)nc(-c3ccc(NC(=O)Nc4ccc(C(=O)N5CCN(C)CC5)cc4)cc3)nc21", "activity change, negative = inhibition": "47% (inactive)"}
{"smiles": "CNC(=O)c1cc(Oc2ccc(NC(=O)Nc3cc(C(C)(C)C)nn3-c3ccc4ncccc4c3)c(F)c2)ccn1", "activity change, negative = inhibition": "45.6% (inactive)"}
{"smiles": "O=C(NCCCNc1nc(Nc2cccc(NC(=O)N3CCCC3)c2)ncc1I)c1cccs1", "activity change, negative = inhibition": "-9.98% (inactive)"}
{"smiles": "Cn1c(CNc2ccc(C(=N)N)cc2)nc2cc(C(=O)N(CCC(=O)O)c3ccccn3)ccc21", "activity change, negative = inhibition": "39.8% [at 20.5 µM] (inactive)"}
{"smiles": "Cc1ccc(C(=O)Nc2cccc(C(F)(F)F)c2)cc1-c1ccc2nc(NCCN3CCOCC3)ncc2c1", "activity change, negative = inhibition": "18.1% (inactive)"}
{"smiles": "CNC(=O)c1ccc(N2C(=S)N(c3cnc(C#N)c(C(F)(F)F)c3)C(=O)C23CCC3)cc1F", "activity change, negative = inhibition": "14.4% (inactive)"}
{"smiles": "CC(C)(C)c1cnc(CSc2cnc(NC(=O)C3CCNCC3)s2)o1", "activity change, negative = inhibition": "43.3% (inactive)"}
{"smiles": "C=C1C(=CC=C2CCC[C@]3(C)[C@@H]([C@H](C)C=C[C@H](C)C(C)C)CC[C@@H]23)C[C@@H](O)C[C@@H]1O", "activity change, negative = inhibition": "-7.95% (inactive)"}
{"smiles": "O=C(Nc1nc2cccc(-c3ccc(CN4CCS(=O)(=O)CC4)cc3)n2n1)C1CC1", "activity change, negative = inhibition": "-9.92% (inactive)"}
{"smiles": "O=C(O)C1(Cc2cccc(Nc3nccs3)n2)CCC(Oc2cccc(Cl)c2F)CC1", "note": "(stereo not given)", "activity change, negative = inhibition": "35.4% (inactive)"}
{"smiles": "Nc1nccc(Oc2ccc(NC(=O)c3c[nH]cc(-c4ccc(F)cc4)c3=O)cc2F)c1Cl", "activity change, negative = inhibition": "1.21% (inactive)"}
{"smiles": "Clc1ccc2ncc(-c3cccc(NC4CNC4)n3)n2c1", "activity change, negative = inhibition": "90.5% (inactive)"}
{"smiles": "O=c1[nH]nc(Sc2ncc([N+](=O)[O-])s2)n1-c1ccc2c(c1)OCCO2", "Potency": "23.5 µM (active)"}
{"smiles": "CC(C)Nc1cc(C(F)(F)F)cc2nc(NC(=O)c3cccnc3)nn12", "activity change, negative = inhibition": "17.7% (inactive)"}
{"smiles": "O=C(O)CCCc1c[nH]c2ccccc12", "activity change, negative = inhibition": "20.5% (inactive)"}
{"smiles": "C=C1C(=CC=C2CCCC3(C)[C@@H]([C@H](C)C=CC=CC(O)(CC)CC)CC[C@@H]23)C[C@@H](O)C[C@@H]1O", "note": "(stereo not given in full)", "activity change, negative = inhibition": "-23.4% (inactive)"}
{"smiles": "CNc1nccc(-c2cccnc2Oc2cc(C(=O)Nc3cccc(C(F)(F)F)c3)ccc2C)n1", "activity change, negative = inhibition": "-7.55% (inactive)"}
{"smiles": "COc1cc2c(Nc3ccc(NC(=O)c4ccccc4)cc3)ncnc2cc1OCCCN1CCOCC1", "activity change, negative = inhibition": "32.6% (inactive)"}
{"smiles": "CCCCCCCCCC(=O)N[C@@H](Cc1c[nH]c2ccccc12)C(=O)N[C@H](CC(N)=O)C(=O)N[C@@H](CC(=O)O)C(=O)N[C@@H]1C(=O)NCC(=O)N[C@@H](CCCN)C(=O)N[C@@H](CC(=O)O)C(=O)N[C@H](C)C(=O)N[C@@H](CC(=O)O)C(=O)NCC(=O)N[C@H](CO)C(=O)N[C@@H]([C@@H](C)CC(=O)O)C(=O)N[C@@H](CC(=O)c2ccccc2N)C(=O)O[C@@H]1C", "activity change, negative = inhibition": "48.4% (inactive)"}
{"smiles": "Cc1nc(N)ncc1-c1nc(N2CCOCC2)c2sc(C(C)(C)O)cc2n1", "activity change, negative = inhibition": "11.1% (inactive)"}
{"smiles": "Cc1ccc(CN2CCNCC2)cc1NC(=O)CNc1ccc(F)c(F)c1", "activity change, negative = inhibition": "12.6% (inactive)"}
{"smiles": "CN(C1CCc2c(c3ccccc3n2CC(=O)O)C1)S(=O)(=O)c1ccc(F)cc1", "note": "(stereo not given)", "activity change, negative = inhibition": "-15% (inactive)"}
{"smiles": "Cc1c(Cn2c(C)nc3c(C(=O)O)cc(N4CCOCC4)cc32)cccc1C(F)(F)F", "activity change, negative = inhibition": "44.4% (inactive)"}
{"smiles": "CNC(=O)c1ccccc1Nc1nc(Nc2ccc(N3CCOCC3)cc2OC)ncc1Cl", "activity change, negative = inhibition": "27.4% (inactive)"}
{"smiles": "CC(C)c1cc(C(=O)N2Cc3ccc(CN4CCN(C)CC4)cc3C2)c(O)cc1O", "activity change, negative = inhibition": "1.44% (inactive)"}
{"smiles": "COc1cc2c(Oc3ccc(NC(=O)C4(C(=O)Nc5ccc(F)cc5)CC4)cc3F)ccnc2cc1OCCCN1CCOCC1", "activity change, negative = inhibition": "42.1% (inactive)"}
{"smiles": "CCNC(=O)Nc1ccc2ncc(Nc3ccc(C)cc3)nc2n1", "activity change, negative = inhibition": "-4.99% (inactive)"}
{"smiles": "CN(C)c1nc(Cc2ccc(NC(=O)c3ccc4ccccc4c3)cc2)nc(Cl)c1CC(=O)O", "activity change, negative = inhibition": "-7.29% (inactive)"}
{"smiles": "COC(=O)Nc1ccc(-c2nc(N3CCOCC3)c3cnn(C4CCN(Cc5cccnc5)CC4)c3n2)cc1", "activity change, negative = inhibition": "3.61% (inactive)"}
{"smiles": "CC(C)(C)c1cc(C(C)(C)C)c(NC(=O)c2c[nH]c3ccccc3c2=O)cc1O", "activity change, negative = inhibition": "33.8% (inactive)"}
{"smiles": "Cc1cc(Nc2cc(N3CCN(C)CC3)nc(C=Cc3ccccc3)n2)n[nH]1", "activity change, negative = inhibition": "39.7% [at 92.8 µM] (inactive)"}
{"experiment": "qHTS assay for measurement of the activity of small molecule inhibitors on Zika virus induced Caspase-3 activity in human astrocytoma cells (AID 1224859);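 note: plate controls were ZIKV-infected untreated cells for no effect and uninfected cells for full effect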", "conditions": "SNB-19 ZIKV-induced caspase-3/7, luminescence, 6 h; series mostly up to 45.7 µM; activity change, negative = inhibition: at the top concentration", "summary_of_the_method": "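In SNB-19 cells plated at 250 cells/well and grown 16-20 h, compounds were applied 1 h before ZIKV (2 FFU/cell). Six hours later caspase-3/7 luminescence was recorded.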"}
{"smiles": "CN1CCN(c2cc(C(=O)Nc3ccc4c(c3)-c3c(c(C(N)=O)nn3-c3ccc(F)cc3)CC4)c(Cl)cn2)CC1", "activity change, negative = inhibition": "11% (inactive)"}
{"smiles": "CS(=O)(=O)c1ccc(-c2cnc(N)c(C(=O)Nc3ccccc3)n2)cc1", "activity change, negative = inhibition": "10.4% (inactive)"}
{"smiles": "CN(C)CC(C)(C)CNc1nn2c(-c3ccccc3)nnc2cc1C1CCC1", "activity change, negative = inhibition": "-2.69% (inactive)"}
{"smiles": "CC(=O)Nc1nc(C)c(-c2ccc(Cl)c(S(=O)(=O)NCCO)c2)s1", "activity change, negative = inhibition": "-12.1% (inactive)"}
{"smiles": "CCn1nnc2c(N3CCOCC3)nc(-c3ccc(NC(=O)Nc4ccc(C(=O)N5CCN(C)CC5)cc4)cc3)nc21", "activity change, negative = inhibition": "-8.83% (inactive)"}
{"smiles": "CNC(=O)c1cc(Oc2ccc(NC(=O)Nc3cc(C(C)(C)C)nn3-c3ccc4ncccc4c3)c(F)c2)ccn1", "activity change, negative = inhibition": "-3.23% (inactive)"}
{"smiles": "O=C(NCCCNc1nc(Nc2cccc(NC(=O)N3CCCC3)c2)ncc1I)c1cccs1", "activity change, negative = inhibition": "63.9% (inactive)"}
{"smiles": "Cn1c(CNc2ccc(C(=N)N)cc2)nc2cc(C(=O)N(CCC(=O)O)c3ccccn3)ccc21", "activity change, negative = inhibition": "22.9% [at 20.5 µM] (inactive)"}
{"smiles": "Cc1ccc(C(=O)Nc2cccc(C(F)(F)F)c2)cc1-c1ccc2nc(NCCN3CCOCC3)ncc2c1", "activity change, negative = inhibition": "19.6% (inactive)"}
{"smiles": "CNC(=O)c1ccc(N2C(=S)N(c3cnc(C#N)c(C(F)(F)F)c3)C(=O)C23CCC3)cc1F", "activity change, negative = inhibition": "34.1% (inactive)"}
{"smiles": "CC(C)(C)c1cnc(CSc2cnc(NC(=O)C3CCNCC3)s2)o1", "activity change, negative = inhibition": "-1.38% (inactive)"}
{"smiles": "C=C1C(=CC=C2CCC[C@]3(C)[C@@H]([C@H](C)C=C[C@H](C)C(C)C)CC[C@@H]23)C[C@@H](O)C[C@@H]1O", "activity change, negative = inhibition": "7.14% (inactive)"}
{"smiles": "O=C(Nc1nc2cccc(-c3ccc(CN4CCS(=O)(=O)CC4)cc3)n2n1)C1CC1", "activity change, negative = inhibition": "124% (inactive)"}
{"smiles": "O=C(O)C1(Cc2cccc(Nc3nccs3)n2)CCC(Oc2cccc(Cl)c2F)CC1", "note": "(stereo not given)", "activity change, negative = inhibition": "31.8% (inactive)"}
{"smiles": "Nc1nccc(Oc2ccc(NC(=O)c3c[nH]cc(-c4ccc(F)cc4)c3=O)cc2F)c1Cl", "activity change, negative = inhibition": "-7.06% (inactive)"}
{"smiles": "Clc1ccc2ncc(-c3cccc(NC4CNC4)n3)n2c1", "activity change, negative = inhibition": "25.9% (inactive)"}
{"smiles": "O=c1[nH]nc(Sc2ncc([N+](=O)[O-])s2)n1-c1ccc2c(c1)OCCO2", "activity change, negative = inhibition": "-3.72% (inactive)"}
{"smiles": "CC(C)Nc1cc(C(F)(F)F)cc2nc(NC(=O)c3cccnc3)nn12", "activity change, negative = inhibition": "1.67% (inactive)"}
{"smiles": "O=C(O)CCCc1c[nH]c2ccccc12", "activity change, negative = inhibition": "-9.41% (inactive)"}
{"smiles": "C=C1C(=CC=C2CCCC3(C)[C@@H]([C@H](C)C=CC=CC(O)(CC)CC)CC[C@@H]23)C[C@@H](O)C[C@@H]1O", "note": "(stereo not given in full)", "activity change, negative = inhibition": "14% (inactive)"}
{"smiles": "CNc1nccc(-c2cccnc2Oc2cc(C(=O)Nc3cccc(C(F)(F)F)c3)ccc2C)n1", "activity change, negative = inhibition": "17.1% (inactive)"}
{"smiles": "COc1cc2c(Nc3ccc(NC(=O)c4ccccc4)cc3)ncnc2cc1OCCCN1CCOCC1", "activity change, negative = inhibition": "6.19% (inactive)"}
{"smiles": "CCCCCCCCCC(=O)N[C@@H](Cc1c[nH]c2ccccc12)C(=O)N[C@H](CC(N)=O)C(=O)N[C@@H](CC(=O)O)C(=O)N[C@@H]1C(=O)NCC(=O)N[C@@H](CCCN)C(=O)N[C@@H](CC(=O)O)C(=O)N[C@H](C)C(=O)N[C@@H](CC(=O)O)C(=O)NCC(=O)N[C@H](CO)C(=O)N[C@@H]([C@@H](C)CC(=O)O)C(=O)N[C@@H](CC(=O)c2ccccc2N)C(=O)O[C@@H]1C", "activity change, negative = inhibition": "13.4% (inactive)"}
{"smiles": "Cc1nc(N)ncc1-c1nc(N2CCOCC2)c2sc(C(C)(C)O)cc2n1", "activity change, negative = inhibition": "28.2% (inactive)"}
{"smiles": "Cc1ccc(CN2CCNCC2)cc1NC(=O)CNc1ccc(F)c(F)c1", "activity change, negative = inhibition": "42.5% (inactive)"}
{"smiles": "CN(C1CCc2c(c3ccccc3n2CC(=O)O)C1)S(=O)(=O)c1ccc(F)cc1", "note": "(stereo not given)", "activity change, negative = inhibition": "-8.78% (inactive)"}
{"smiles": "Cc1c(Cn2c(C)nc3c(C(=O)O)cc(N4CCOCC4)cc32)cccc1C(F)(F)F", "activity change, negative = inhibition": "0.816% (inactive)"}
{"smiles": "CNC(=O)c1ccccc1Nc1nc(Nc2ccc(N3CCOCC3)cc2OC)ncc1Cl", "activity change, negative = inhibition": "41.5% (inactive)"}
{"smiles": "CC(C)c1cc(C(=O)N2Cc3ccc(CN4CCN(C)CC4)cc3C2)c(O)cc1O", "activity change, negative = inhibition": "40.3% (inactive)"}
{"smiles": "COc1cc2c(Oc3ccc(NC(=O)C4(C(=O)Nc5ccc(F)cc5)CC4)cc3F)ccnc2cc1OCCCN1CCOCC1", "activity change, negative = inhibition": "34.9% (inactive)"}
{"smiles": "CCNC(=O)Nc1ccc2ncc(Nc3ccc(C)cc3)nc2n1", "activity change, negative = inhibition": "9.68% (inactive)"}
{"smiles": "CN(C)c1nc(Cc2ccc(NC(=O)c3ccc4ccccc4c3)cc2)nc(Cl)c1CC(=O)O", "activity change, negative = inhibition": "1.92% (inactive)"}
{"smiles": "COC(=O)Nc1ccc(-c2nc(N3CCOCC3)c3cnn(C4CCN(Cc5cccnc5)CC4)c3n2)cc1", "activity change, negative = inhibition": "23.7% (inactive)"}
{"smiles": "CC(C)(C)c1cc(C(C)(C)C)c(NC(=O)c2c[nH]c3ccccc3c2=O)cc1O", "activity change, negative = inhibition": "30.3% (inactive)"}
{"smiles": "Cc1cc(Nc2cc(N3CCN(C)CC3)nc(C=Cc3ccccc3)n2)n[nH]1", "activity change, negative = inhibition": "62.7% [at 92.8 µM] (inactive)"}
